Shown are actives, neighbours in structure and some others; about 12% of the full set was active somewhere.
SARS PLP yeast = SARS-CoV PLP inhibition in yeast | S. cerevisiae expressing SARS-CoV PLpro, growth rescue | Potency, µM (doses to about 32.9 µM), hits mostly activators | hit rate 0.19% among 330,000; further: nearly all actives have a fitted effect of over 55% in size
CHX counter = counter-screen for Shiga toxin inhibitors: cycloheximide protein synthesis inhibition. cell reporter, cycloheximide protein synthesis inhibition counterscreen. max response, %. hit rate 12% among 300,000; in the data active means max response mostly above about 13%, no sharp cut-off; inactive means mostly below about 14%; further: read at 38.3 µM for the half of the compounds with a filed dose
NS1 inh = inhibitors of influenza NS1 protein function. Potency, µM (series often up to 46.1 µM). hit rate 0.4% among 270,000; further: actives are rising curves; nearly all actives have a fitted effect of over 50% in size
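S. cerevisiae expressing influenza A NS1, grown in glucose, washed, then diluted 1:100 into pH 6.0 -URA galactose medium with 23 nl compound. Growth recovery read as OD600; NS1-free strain serves as control.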
Shiga inhibitor = Shiga toxin inhibition | Vero cells, Shiga toxin protein synthesis inhibition reporter | inhibition, % at 38.7 µM | hit rate 9.2% among 290,000 | AID 2315; in the data active means inhibition mostly above about 28%, no sharp cut-off; inactive means mostly below about 43%
Hits are given with their value; [ ] = another dose, or the depositor's remark. Unless noted, the call rests on the fitted dose curve.

O=C(NC1CCCC1)c1csc2c1CCCC2 was read as SARS PLP yeast inactive, CHX counter inactive, NS1 inh inactive and Shiga inhibitor inactive.
CCOC(=O)N1CCC(NC(=O)c2cc(COc3c(C)cccc3C)on2)CC1 was read as SARS PLP yeast inactive, CHX counter 14, NS1 inh inactive and Shiga inhibitor inactive.
Screening CCCC(C)NC(=O)COC(=O)c1ccc2c(c1)C(=O)N(Cc1ccco1)C2=O (stereo not given) returned SARS PLP yeast inactive, CHX counter inactive, NS1 inh inactive and Shiga inhibitor inactive.
For Cc1ccc(-c2nnc(SCC(N)=O)n2C)cc1 the results were SARS PLP yeast inactive, CHX counter inactive, NS1 inh inactive and Shiga inhibitor inactive.
Screening O=C(COC(=O)c1cccs1)NC1CCCC1 returned SARS PLP yeast inactive, CHX counter 20, NS1 inh inactive and Shiga inhibitor inactive.
COC(=O)c1cc(-c2c(C)nn(-c3ccccc3)c2C)n[nH]1 was read as SARS PLP yeast inactive, CHX counter 25.8, NS1 inh inactive and Shiga inhibitor 57.5.
O=C(NCc1cccnc1)NC1CCCCC1 was read as CHX counter inactive, NS1 inh inactive and Shiga inhibitor inactive.
For NS(=O)(=O)c1ccc(NC(=O)c2ccc3c(c2)OCO3)cc1 the results were SARS PLP yeast inactive, CHX counter inactive, NS1 inh inactive and Shiga inhibitor inactive.
`O=C(NNC(=S)Nc1ccccc1)Nc1ccccc1` gave SARS PLP yeast inactive, CHX counter 34, NS1 inh inactive and Shiga inhibitor 88.
`Cc1ccc(-n2c(SCC(=O)NCc3ccco3)nc3c(sc4ccccc43)c2=O)cc1` gave SARS PLP yeast inactive, CHX counter 53, NS1 inh inactive and Shiga inhibitor 119.
CCOc1ccc(S(=O)(=O)N(CC(=O)N2CCc3ccccc32)Cc2ccco2)cc1 was read as SARS PLP yeast inactive, CHX counter 31, NS1 inh inactive and Shiga inhibitor 83.
Screening COc1ccc(-c2cc([C@H]3[C@H]4C=CC[C@@H](C)[C@@H]4C(=O)N3Cc3ccccc3)ccc2F)cc1OC returned SARS PLP yeast inactive, CHX counter 22, NS1 inh inconclusive and Shiga inhibitor 61.
N#C/C(=C(/O)CN1CCCC1)c1nc(-c2ccccc2)cs1 was read as SARS PLP yeast inactive, CHX counter 33, NS1 inh inactive and Shiga inhibitor 120.
For CC(=O)N1CCOc2ccc(S(=O)(=O)NCC3CCC(C(=O)Nc4ncccc4C)CC3)cc21 (stereo not given) the results were SARS PLP yeast inactive, CHX counter inactive, NS1 inh inactive and Shiga inhibitor inactive.
COc1ccc(CNC(=O)CN2C(=O)NC(Cc3ccccc3)(c3ccccc3)C2=O)cc1OC (stereo not given) was read as SARS PLP yeast inactive.
`CCn1nc(C)c(/C=N/NC(=O)c2c[nH]c3ccccc23)c1C` gave SARS PLP yeast inactive, CHX counter 50, NS1 inh inactive and Shiga inhibitor 40.
CN(C)c1ccc(/C=C/C(=O)c2ccc3c(c2)OCCO3)cc1[N+](=O)[O-] was read as SARS PLP yeast inactive, CHX counter 43, NS1 inh inactive and Shiga inhibitor active.
`CC/S(C)=N/S(=O)(=O)c1ccc(C)cc1` (stereo not given) gave SARS PLP yeast inactive, CHX counter inactive, NS1 inh inactive and Shiga inhibitor inactive.
For O=C1c2ccccc2N[C@@H]2C=CC[C@@H]2N1O the results were SARS PLP yeast inactive.
For Nc1c(C(=O)NC2CCCC2)c2nc3ccccc3nc2n1N the results were SARS PLP yeast inactive, CHX counter 71, NS1 inh inactive and Shiga inhibitor 43.
For Cc1ccnc(NC(=O)c2ccc([N+](=O)[O-])o2)c1 the results were SARS PLP yeast inactive, CHX counter 68, NS1 inh inactive and Shiga inhibitor 133.
For CC(=O)Nc1cccc(-c2cc(C)c3cc4c(cc3n2)OCO4)c1 the results were SARS PLP yeast inactive, CHX counter 36.7, NS1 inh inactive and Shiga inhibitor 109.0.
For Cc1c(C(=O)OCCOc2ccccc2)[nH]c2c1C(=O)CCC2 the results were SARS PLP yeast inactive, CHX counter 29.2, NS1 inh inactive and Shiga inhibitor 46.9.
`S=C(N/N=C1\CCc2ccccc21)NC1CCCCC1` gave SARS PLP yeast inactive, CHX counter 32, NS1 inh inactive and Shiga inhibitor 112.
For O=C(Nc1ccccc1C(=O)NCCc1ccccc1)c1ccco1 the results were SARS PLP yeast inactive, CHX counter 36.6, NS1 inh inactive and Shiga inhibitor inactive.
Screening O=C(COC(=O)c1ccc(-c2cnc3ccccc3n2)cc1)c1ccccc1 returned SARS PLP yeast inactive, CHX counter inactive, NS1 inh inactive and Shiga inhibitor inactive.
`CCCn1c(SCC(=O)N2CCCCC2)nnc1C(C)C` gave SARS PLP yeast inactive, CHX counter 15, NS1 inh inactive and Shiga inhibitor 43.
`Nc1ccc(NS(=O)(=O)c2ccccc2)cc1` gave SARS PLP yeast inactive, CHX counter inactive and Shiga inhibitor inactive.
For Cc1occc1C(=O)N/N=C/c1ccccn1 the results were SARS PLP yeast inactive, CHX counter 38.1, NS1 inh inactive and Shiga inhibitor 75.0.
`Cc1ccc(S(=O)(=O)CCC(=O)OCC(=O)NC(C)c2ccccc2)cc1` (stereo not given) gave SARS PLP yeast inactive.
Screening O=C1CC(c2ccco2)=Nc2ccccc2N1 returned SARS PLP yeast inactive, CHX counter 11, NS1 inh inactive and Shiga inhibitor inactive.
Cc1cccc(C(=O)N/N=C/c2ccccn2)c1 was read as SARS PLP yeast inactive, CHX counter 25, NS1 inh inactive and Shiga inhibitor 91.
CC(C)(c1cc(Br)c(O)c(Br)c1)c1cc(Br)c(O)c(Br)c1 was read as SARS PLP yeast inactive.
COC(=O)c1sccc1NC(=O)COc1ccccc1Cl was read as SARS PLP yeast inactive, CHX counter 33, NS1 inh inactive and Shiga inhibitor active.
For CCOc1ccc(S(=O)(=O)N(CC(=O)NN=C2CCN(C)CC2)c2ccc(C)cc2)cc1 the results were SARS PLP yeast inactive, CHX counter inactive, NS1 inh inconclusive and Shiga inhibitor inactive.
`CC1=NN(c2ccccc2)C(=O)/C1=C/c1ccc(Cl)cc1` gave SARS PLP yeast inactive, CHX counter inactive, NS1 inh inconclusive and Shiga inhibitor inactive.
For COC(=O)c1cc2c(cn1)[nH]c1ccccc12 the results were NS1 inh inactive.
For CC(C)(C)c1csc(NC(=O)Cc2cccs2)n1 the results were SARS PLP yeast inactive, CHX counter 33, NS1 inh inactive and Shiga inhibitor 61.
`O=C(CCCOc1ccccc1)NCCc1ccccc1` gave SARS PLP yeast inactive, CHX counter 14.2, NS1 inh inactive and Shiga inhibitor inactive.
CSCC[C@H](NC(=O)OC(C)(C)C)C(=O)NCC1CCC(C(=O)O)CC1 (stereo not given in full) was read as SARS PLP yeast inactive, CHX counter inactive, NS1 inh inactive and Shiga inhibitor inactive.
Screening CC(C(=O)Nc1cc([N+](=O)[O-])ccc1Cl)N1CCN(c2ccc(O)cc2)CC1 (stereo not given) returned SARS PLP yeast inconclusive, CHX counter inactive, NS1 inh inactive and Shiga inhibitor inactive.
Screening O=C(NC(=S)Nc1ccccc1[N+](=O)[O-])c1ccccc1Cl returned SARS PLP yeast inactive, CHX counter 48, NS1 inh inactive and Shiga inhibitor 125.
Screening O=C(Nc1ccc2oc(-c3ccccc3)nc2c1)C1CCCO1 (stereo not given) returned SARS PLP yeast inactive, CHX counter 45, NS1 inh inactive and Shiga inhibitor 67.
